# Measured values reported in PubChem BioAssay (NCI).
# “And” between values parts separate entries of the source, which are not always exact repeats. Equal entries are not always repeated. The panel holds about 79,000 compounds, 15% with a hit somewhere; the sample as a whole holds those more often. A structure can be active in one record and inactive in another. The source made the active and inactive calls. Rule as the data show it: active = growth inhibition above about 70%; inactive = the rest.
# Assays:
# [1] = NCI Yeast Anticancer Drug Screen. Data for the wt1 strain (AID 149);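 also: 0% = growth of vehicle-treated wt1 cultures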; conditions: S. cerevisiae wt1 strain (SPY 50644) growth inhibition, stronger effect = higher value
# Method in brief: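 Each compound is tested on wt1 yeast and the loss of growth versus vehicle gives the inhibition value.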
# [2] = NCI Yeast Anticancer Drug Screen. Data for the mgt1 strain (AID 153); conditions: S. cerevisiae mgt1 mutant growth inhibition, stronger effect = higher value
# Method in brief: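 mgt1 strain exposed; growth vs vehicle control recorded as inhibition.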
# [3] = NCI Yeast Anticancer Drug Screen. Data for the rad50 strain (AID 155);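 also: 0% = growth of vehicle-only cultures of the same strain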; conditions: S. cerevisiae rad50 strain growth inhibition, stronger effect = higher value
# Method in brief: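 Vehicle-treated cultures provide the reference for the growth inhibition reported for compound-exposed, repair-deficient yeast.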
# [4] = NCI Yeast Anticancer Drug Screen. Data for the mec2-1 strain (AID 157); conditions: S. cerevisiae mec2-1 strain, stronger effect = higher value
# Method in brief: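 Vehicle-treated cultures served as reference for growth inhibition of compound-exposed mec2-1 yeast.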
# [5] = NCI Yeast Anticancer Drug Screen. Data for the rad14 strain (AID 159);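 also: 0% = growth of vehicle-treated control cultures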; conditions: S. cerevisiae rad14 strain growth inhibition, stronger effect = higher value
# Method in brief: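 Inhibition of growth is reported for a repair-deficient yeast mutant following compound treatment, calculated relative to cultures that received vehicle.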
# [6] = NCI Yeast Anticancer Drug Screen. Data for the CLN2oe strain (AID 163);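 also: 0% = growth of vehicle-only control cultures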; conditions: S. cerevisiae CLN2oe strain, stronger effect = higher value
# Method in brief: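 Inhibition relative to vehicle-treated yeast is reported. Cells: strain with genetic alteration in cell-cycle control, grown with compound.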
# [7] = NCI Yeast Anticancer Drug Screen. Data for the cln2 rad14 strain (AID 165);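 also: 0% = growth equal to vehicle treated cultures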; conditions: S. cerevisiae cln2 rad14 strain, stronger effect = higher value
# Method in brief: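 Each compound was tested on cln2 rad14 yeast. Inhibition of growth was calculated against vehicle-exposed controls.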
# [8] = NCI Yeast Anticancer Drug Screen. Data for the bub3 strain (AID 167); conditions: S. cerevisiae bub3 mutant strain, stronger effect = higher value
# Method in brief: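 Mutant yeast screening strain plus compound; vehicle-treated cultures serve as the 0% inhibition reference.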
# [9] = NCI Yeast Anticancer Drug Screen. Data for the wt2 strain (AID 169); conditions: S. cerevisiae wt2 strain growth inhibition, stronger effect = higher value
# Method in brief: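 Inhibition of yeast growth was determined after compound treatment, normalised to controls receiving only vehicle.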
# [10] = NCI Yeast Anticancer Drug Screen. Data for the mlh1 rad18 strain (AID 175); conditions: S. cerevisiae mlh1 rad18 strain growth inhibition, stronger effect = higher value
# Method in brief: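 Vehicle-treated cultures served as the reference for growth inhibition in a yeast strain carrying DNA damage repair alterations exposed to each compound.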
# [11] = NCI Yeast Anticancer Drug Screen. Data for the rad18 strain (AID 177); conditions: S. cerevisiae rad18 mutant growth inhibition, stronger effect = higher value
# Method in brief: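 Test articles were incubated with altered yeast defective in DNA damage repair. Results are given as inhibition of growth versus vehicle.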
# [12] = NCI Yeast Anticancer Drug Screen. Data for the sgs1 mgt1 strain (AID 161);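 also: 0% = growth of cultures given vehicle only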; conditions: S. cerevisiae sgs1 mgt1 strain, stronger effect = higher value
# Method in brief: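 Genetically altered yeast, compound exposure, growth inhibition relative to vehicle.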
# [13] = NCI Yeast Anticancer Drug Screen. Data for the rad50EPP+ strain (AID 151);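 also: 0% = growth of vehicle-treated control cultures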; conditions: S. cerevisiae rad50 mutant strain, stronger effect = higher value
# Method in brief: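 In this screen, rad50EPP+ yeast were exposed to compounds. Growth inhibition was scored against vehicle-treated controls.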
# [14] = NCI Yeast Anticancer Drug Screen. Data for the mlh1 strain (AID 171);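 also: 0% = growth of vehicle-treated control cultures of the same strain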; conditions: S. cerevisiae mlh1 strain growth inhibition, stronger effect = higher value
# Method in brief: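 Vehicle-normalised growth inhibition of a repair- or checkpoint-altered yeast strain following compound treatment.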
# [15] = NCI Yeast Anticancer Drug Screen. Data for the sgs1 strain (AID 173);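 also: 0% = growth of vehicle-only control cultures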; conditions: S. cerevisiae sgs1 mutant, stronger effect = higher value
# Method in brief: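 Screen format: yeast with repair or checkpoint alterations, compound exposure, growth read relative to vehicle.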
# [16] = at 5.0 µM (retest, dose inferred, filed as 0.5)
# [17] = at 50.0 µM (retest, dose inferred, filed as 5.0)
smiles,measurement,setting,value
Cc1nc2ccc(Br)cc2c(=O)n1-c1ccc(NC2OCC(O)C(O)C2O)cc1 (stereo not drawn),growth inhibition,[1]; at 1.2 µM,3% (inactive)
same,growth inhibition,[1]; at 3.7 µM,9% (inactive)
same,growth inhibition,[1]; at 11.0 µM,12% (inactive)
same,growth inhibition,[1]; at 33.0 µM,32% (inactive)
same,growth inhibition,[1]; at 100.0 µM,70% (active)
same,growth inhibition,[2]; at 1.2 µM,6% (inactive)
same,growth inhibition,[2]; at 3.7 µM,9% (inactive)
same,growth inhibition,[2]; at 11.0 µM,24% (inactive)
same,growth inhibition,[2]; at 33.0 µM,41% (inactive)
same,growth inhibition,[2]; at 100.0 µM,81% (active)
same,growth inhibition,[3]; at 1.2 µM,-3% (inactive)
same,growth inhibition,[3]; at 3.7 µM,17% (inactive)
same,growth inhibition,[3]; [16],11% (inactive)
same,growth inhibition,[3]; at 11.0 µM,14% (inactive)
same,growth inhibition,[3]; at 33.0 µM,53% (inactive)
same,growth inhibition,[3]; [17],0% (inactive)
same,growth inhibition,[3]; at 50.0 µM,62.1% (inactive) and 46.9% (inactive)
same,growth inhibition,[3]; at 100.0 µM,86% (active)
same,growth inhibition,[4]; at 1.2 µM,12% (inactive)
same,growth inhibition,[4]; at 3.7 µM,14% (inactive)
same,growth inhibition,[4]; [16],1% (inactive)
same,growth inhibition,[4]; at 11.0 µM,23% (inactive)
same,growth inhibition,[4]; at 33.0 µM,54% (inactive)
same,growth inhibition,[4]; [17],45% (inactive)
same,growth inhibition,[4]; at 50.0 µM,38.2% (inactive) and 56.2% (inactive)
same,growth inhibition,[4]; at 100.0 µM,90% (active)
same,growth inhibition,[5]; at 1.2 µM,4% (inactive)
same,growth inhibition,[5]; at 3.7 µM,5% (inactive)
same,growth inhibition,[5]; at 11.0 µM,14% (inactive)
same,growth inhibition,[5]; at 33.0 µM,32% (inactive)
same,growth inhibition,[5]; at 100.0 µM,79% (active)
same,growth inhibition,[6]; at 1.2 µM,5% (inactive)
same,growth inhibition,[6]; at 3.7 µM,11% (inactive)
same,growth inhibition,[6]; at 11.0 µM,14% (inactive)
same,growth inhibition,[6]; at 33.0 µM,39% (inactive)
same,growth inhibition,[6]; at 100.0 µM,48% (inactive)
same,growth inhibition,[7]; [16],-3% (inactive)
same,growth inhibition,[7]; [17],53% (inactive)
same,growth inhibition,[7]; at 50.0 µM,-15.2% (inactive) and 12.8% (inactive)
same,growth inhibition,[8]; at 1.2 µM,4% (inactive)
same,growth inhibition,[8]; at 3.7 µM,8% (inactive)
same,growth inhibition,[8]; [16],7% (inactive)
same,growth inhibition,[8]; at 11.0 µM,17% (inactive)
same,growth inhibition,[8]; at 33.0 µM,49% (inactive)
same,growth inhibition,[8]; [17],60% (inactive)
same,growth inhibition,[8]; at 50.0 µM,73.2% (active) and -5.1% (inactive)
same,growth inhibition,[8]; at 100.0 µM,90% (active)
same,growth inhibition,[9]; at 1.2 µM,1% (inactive)
same,growth inhibition,[9]; at 3.7 µM,4% (inactive)
same,growth inhibition,[9]; at 11.0 µM,14% (inactive)
same,growth inhibition,[9]; at 33.0 µM,43% (inactive)
same,growth inhibition,[9]; at 100.0 µM,86% (active)
same,growth inhibition,[10]; [16],-38% (inactive)
same,growth inhibition,[10]; [17],79% (active)
same,growth inhibition,[10]; at 50.0 µM,62.4% (inactive) and 13.8% (inactive)
same,growth inhibition,[11]; at 1.2 µM,4% (inactive)
same,growth inhibition,[11]; at 3.7 µM,6% (inactive)
same,growth inhibition,[11]; at 11.0 µM,18% (inactive)
same,growth inhibition,[11]; at 33.0 µM,55% (inactive)
same,growth inhibition,[11]; at 100.0 µM,91% (active)
CCCCCCCCCCCC[N+](C)(C)C,growth inhibition,[3]; [16],-9% (inactive) and -3% (inactive) and 12% (inactive)
same,growth inhibition,[3]; [17],98% (active) and 96% (active) and 99% (active)
same,growth inhibition,[3]; at 50.0 µM,49.9% (inactive) and 80.2% (active) and 39.5% (inactive)
same,growth inhibition,[4]; [16],-3% (inactive) and 0% (inactive) and 22% (inactive)
same,growth inhibition,[4]; [17],99% (active) and 98% (active) and 100% (active)
same,growth inhibition,[4]; at 50.0 µM,53.3% (inactive) and 89.5% (active) and 92.2% (active)
same,growth inhibition,[12]; [16],-8% (inactive) and -3% (inactive) and 49% (inactive)
same,growth inhibition,[12]; [17],98% (active) and 97% (active) and 99% (active)
same,growth inhibition,[12]; at 50.0 µM,49% (inactive) and 92.5% (active) and 48.6% (inactive)
same,growth inhibition,[7]; [16],3% (inactive) and -1% (inactive) and 2% (inactive)
same,growth inhibition,[7]; [17],97% (active) and 96% (active) and 99% (active)
same,growth inhibition,[7]; at 50.0 µM,71.8% (active) and -21.6% (inactive) and 66.2% (inactive)
same,growth inhibition,[8]; [16],14% (inactive) and 9% (inactive) and 18% (inactive)
same,growth inhibition,[8]; [17],95% (active) and 98% (active) and 100% (active)
same,growth inhibition,[8]; at 50.0 µM,57.2% (inactive) and 82.1% (active) and 97.2% (active)
same,growth inhibition,[10]; [16],-4% (inactive) and -5% (inactive) and 4% (inactive)
same,growth inhibition,[10]; [17],96% (active) and 95% (active) and 99% (active)
same,growth inhibition,[10]; at 50.0 µM,83.3% (active) and 91% (active) and 80.5% (active)
CC1=Cc2ccc(C)cc2C(=O)C1=O,growth inhibition,[13]; at 1.2 µM,34% (inactive)
same,growth inhibition,[13]; at 3.7 µM,54% (inactive)
same,growth inhibition,[13]; at 11.0 µM,71% (active)
same,growth inhibition,[13]; at 33.0 µM,95% (active)
same,growth inhibition,[13]; at 100.0 µM,99% (active)
same,growth inhibition,[2]; at 1.2 µM,27% (inactive)
same,growth inhibition,[2]; at 3.7 µM,42% (inactive)
same,growth inhibition,[2]; at 11.0 µM,60% (inactive)
same,growth inhibition,[2]; at 33.0 µM,100% (active)
same,growth inhibition,[2]; at 100.0 µM,99% (active)
same,growth inhibition,[3]; at 1.2 µM,3% (inactive)
same,growth inhibition,[3]; at 3.7 µM,6% (inactive)
same,growth inhibition,[3]; [16],31% (inactive)
same,growth inhibition,[3]; at 11.0 µM,53% (inactive)
same,growth inhibition,[3]; at 33.0 µM,99% (active)
same,growth inhibition,[3]; [17],99% (active)
same,growth inhibition,[3]; at 50.0 µM,99.1% (active)
same,growth inhibition,[3]; at 100.0 µM,98% (active)
same,growth inhibition,[4]; at 1.2 µM,2% (inactive)
same,growth inhibition,[4]; at 3.7 µM,21% (inactive)
same,growth inhibition,[4]; [16],-7% (inactive)
same,growth inhibition,[4]; at 11.0 µM,42% (inactive)
same,growth inhibition,[4]; at 33.0 µM,100% (active)
same,growth inhibition,[4]; [17],99% (active)
same,growth inhibition,[4]; at 50.0 µM,99.4% (active)
same,growth inhibition,[4]; at 100.0 µM,99% (active)
same,growth inhibition,[5]; at 1.2 µM,18% (inactive)
same,growth inhibition,[5]; at 3.7 µM,31% (inactive)
same,growth inhibition,[5]; at 11.0 µM,79% (active)
same,growth inhibition,[5]; at 33.0 µM,99% (active)
same,growth inhibition,[5]; at 100.0 µM,99% (active)
same,growth inhibition,[12]; [16],43% (inactive)
same,growth inhibition,[12]; [17],99% (active)
same,growth inhibition,[12]; at 50.0 µM,99.3% (active)
same,growth inhibition,[6]; at 1.2 µM,2% (inactive)
same,growth inhibition,[6]; at 3.7 µM,2% (inactive)
same,growth inhibition,[6]; at 11.0 µM,9% (inactive)
same,growth inhibition,[6]; at 33.0 µM,18% (inactive)
same,growth inhibition,[6]; at 100.0 µM,94% (active)
same,growth inhibition,[7]; [16],0% (inactive)
same,growth inhibition,[7]; [17],99% (active)
same,growth inhibition,[7]; at 50.0 µM,98.2% (active)
same,growth inhibition,[9]; at 1.2 µM,-7% (inactive)
same,growth inhibition,[9]; at 3.7 µM,-6% (inactive)
same,growth inhibition,[9]; at 11.0 µM,4% (inactive)
same,growth inhibition,[9]; at 33.0 µM,-1% (inactive)
same,growth inhibition,[9]; at 100.0 µM,98% (active)
same,growth inhibition,[14]; at 1.2 µM,12% (inactive)
same,growth inhibition,[14]; at 3.7 µM,11% (inactive)
same,growth inhibition,[14]; at 11.0 µM,71% (active)
same,growth inhibition,[14]; at 33.0 µM,99% (active)
same,growth inhibition,[14]; at 100.0 µM,99% (active)
same,growth inhibition,[15]; at 1.2 µM,-1% (inactive)
same,growth inhibition,[15]; at 3.7 µM,8% (inactive)
same,growth inhibition,[15]; at 11.0 µM,65% (inactive)
same,growth inhibition,[15]; at 33.0 µM,99% (active)
same,growth inhibition,[15]; at 100.0 µM,99% (active)
same,growth inhibition,[10]; [16],66% (inactive)
same,growth inhibition,[10]; [17],99% (active)
same,growth inhibition,[10]; at 50.0 µM,99.2% (active)
same,growth inhibition,[11]; at 1.2 µM,25% (inactive)
same,growth inhibition,[11]; at 3.7 µM,28% (inactive)
same,growth inhibition,[11]; at 11.0 µM,66% (inactive)
same,growth inhibition,[11]; at 33.0 µM,99% (active)
same,growth inhibition,[11]; at 100.0 µM,98% (active)
